{"source": "the supplement of paper PMC11732987", "about": "“Enantioselective OTUD7B fragment discovery through chemoproteomics screening and high-throughput optimisation” (Communications Chemistry, 2025)", "test_in_all_cases": "log2 ratio of Biotin-Ahx-Ub-VS probe labelling (fragment/DMSO); higher = less target engagement (more negative = stronger competition), active = hit call of the paper (q ≤ 0.05, log2 ratio ≤ -1)", "details_in_all_cases": "compound concentration: 200 uM; treatment time: 3 h", "key": {"[1]": {"target": "T1, USP19 (UniProt O94966)", "T1 sequence (whole entry)": "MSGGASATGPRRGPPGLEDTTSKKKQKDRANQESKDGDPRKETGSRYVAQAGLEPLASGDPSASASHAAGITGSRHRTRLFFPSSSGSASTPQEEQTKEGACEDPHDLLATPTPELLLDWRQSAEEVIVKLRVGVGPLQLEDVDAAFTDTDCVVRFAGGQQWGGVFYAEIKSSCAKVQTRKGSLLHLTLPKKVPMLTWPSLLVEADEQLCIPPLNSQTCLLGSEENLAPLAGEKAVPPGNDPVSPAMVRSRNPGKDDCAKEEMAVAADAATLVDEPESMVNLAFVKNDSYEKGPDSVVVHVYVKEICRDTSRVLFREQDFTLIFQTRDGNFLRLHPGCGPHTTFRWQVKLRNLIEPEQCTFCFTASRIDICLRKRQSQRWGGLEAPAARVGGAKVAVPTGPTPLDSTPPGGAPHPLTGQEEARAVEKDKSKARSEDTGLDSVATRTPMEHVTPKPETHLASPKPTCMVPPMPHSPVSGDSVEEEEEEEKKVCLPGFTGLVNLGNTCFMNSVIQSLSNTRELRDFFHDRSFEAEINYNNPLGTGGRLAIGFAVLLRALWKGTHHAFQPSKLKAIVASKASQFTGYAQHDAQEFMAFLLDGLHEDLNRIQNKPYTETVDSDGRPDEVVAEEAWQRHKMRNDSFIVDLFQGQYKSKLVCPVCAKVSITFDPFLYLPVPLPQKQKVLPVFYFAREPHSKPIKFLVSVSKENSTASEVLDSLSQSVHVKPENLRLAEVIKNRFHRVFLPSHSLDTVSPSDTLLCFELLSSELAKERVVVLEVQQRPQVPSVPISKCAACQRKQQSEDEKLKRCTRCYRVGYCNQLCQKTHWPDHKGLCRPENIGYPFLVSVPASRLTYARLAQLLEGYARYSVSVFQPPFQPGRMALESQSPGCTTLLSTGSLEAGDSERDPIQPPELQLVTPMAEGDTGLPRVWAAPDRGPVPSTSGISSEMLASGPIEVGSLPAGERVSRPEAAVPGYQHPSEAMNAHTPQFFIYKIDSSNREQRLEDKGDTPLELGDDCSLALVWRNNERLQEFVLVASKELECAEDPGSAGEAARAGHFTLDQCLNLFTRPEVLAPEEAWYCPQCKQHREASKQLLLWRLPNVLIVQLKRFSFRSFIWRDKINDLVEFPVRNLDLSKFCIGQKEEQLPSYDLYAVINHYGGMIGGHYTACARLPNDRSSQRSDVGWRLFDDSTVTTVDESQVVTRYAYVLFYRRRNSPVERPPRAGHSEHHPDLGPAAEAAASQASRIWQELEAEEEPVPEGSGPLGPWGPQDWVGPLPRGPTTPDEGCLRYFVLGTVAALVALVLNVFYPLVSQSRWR", "summary_of_the_method": "(§1)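 Labelling with Biotin-Ahx-Ub-VS (0.5 µM final, 1 h) followed a 3 h triplicate treatment of HEK293T lysate (495 µg per sample, Tris/CHAPS/IGEPAL buffer with protease inhibitors) with fragment at 200 µM or vehicle. Labelled DUBs were NeutrAvidin-enriched, digested with LysC and trypsin, and run by diaPASEF LC-MS/MS. The values, average log2 fragment/vehicle ratios by unpaired t-test, come from global-median-normalised Spectronaut label-free quantities. Proteins with ≥2 unique peptides were used.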"}, "[2]": {"target": "T2, USP22 (UniProt Q9UPT9)", "T2 sequence (whole entry)": "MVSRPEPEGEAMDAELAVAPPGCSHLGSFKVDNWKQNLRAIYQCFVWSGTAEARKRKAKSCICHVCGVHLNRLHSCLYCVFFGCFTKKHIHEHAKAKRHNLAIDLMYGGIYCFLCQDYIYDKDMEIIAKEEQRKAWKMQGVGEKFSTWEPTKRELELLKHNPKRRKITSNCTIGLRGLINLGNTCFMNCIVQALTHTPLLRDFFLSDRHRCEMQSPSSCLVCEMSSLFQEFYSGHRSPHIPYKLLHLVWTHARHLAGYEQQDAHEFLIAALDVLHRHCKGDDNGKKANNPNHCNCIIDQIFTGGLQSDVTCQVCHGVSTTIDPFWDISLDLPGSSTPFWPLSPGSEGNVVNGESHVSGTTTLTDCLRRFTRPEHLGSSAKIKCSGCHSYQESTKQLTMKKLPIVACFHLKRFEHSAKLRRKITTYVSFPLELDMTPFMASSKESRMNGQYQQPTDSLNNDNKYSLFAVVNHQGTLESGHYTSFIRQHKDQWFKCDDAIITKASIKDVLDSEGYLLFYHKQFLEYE", "summary_of_the_method": "as §1"}, "[3]": {"target": "USP24 (UniProt Q9UPU5)", "sequence (Q9UPU5 whole entry)": "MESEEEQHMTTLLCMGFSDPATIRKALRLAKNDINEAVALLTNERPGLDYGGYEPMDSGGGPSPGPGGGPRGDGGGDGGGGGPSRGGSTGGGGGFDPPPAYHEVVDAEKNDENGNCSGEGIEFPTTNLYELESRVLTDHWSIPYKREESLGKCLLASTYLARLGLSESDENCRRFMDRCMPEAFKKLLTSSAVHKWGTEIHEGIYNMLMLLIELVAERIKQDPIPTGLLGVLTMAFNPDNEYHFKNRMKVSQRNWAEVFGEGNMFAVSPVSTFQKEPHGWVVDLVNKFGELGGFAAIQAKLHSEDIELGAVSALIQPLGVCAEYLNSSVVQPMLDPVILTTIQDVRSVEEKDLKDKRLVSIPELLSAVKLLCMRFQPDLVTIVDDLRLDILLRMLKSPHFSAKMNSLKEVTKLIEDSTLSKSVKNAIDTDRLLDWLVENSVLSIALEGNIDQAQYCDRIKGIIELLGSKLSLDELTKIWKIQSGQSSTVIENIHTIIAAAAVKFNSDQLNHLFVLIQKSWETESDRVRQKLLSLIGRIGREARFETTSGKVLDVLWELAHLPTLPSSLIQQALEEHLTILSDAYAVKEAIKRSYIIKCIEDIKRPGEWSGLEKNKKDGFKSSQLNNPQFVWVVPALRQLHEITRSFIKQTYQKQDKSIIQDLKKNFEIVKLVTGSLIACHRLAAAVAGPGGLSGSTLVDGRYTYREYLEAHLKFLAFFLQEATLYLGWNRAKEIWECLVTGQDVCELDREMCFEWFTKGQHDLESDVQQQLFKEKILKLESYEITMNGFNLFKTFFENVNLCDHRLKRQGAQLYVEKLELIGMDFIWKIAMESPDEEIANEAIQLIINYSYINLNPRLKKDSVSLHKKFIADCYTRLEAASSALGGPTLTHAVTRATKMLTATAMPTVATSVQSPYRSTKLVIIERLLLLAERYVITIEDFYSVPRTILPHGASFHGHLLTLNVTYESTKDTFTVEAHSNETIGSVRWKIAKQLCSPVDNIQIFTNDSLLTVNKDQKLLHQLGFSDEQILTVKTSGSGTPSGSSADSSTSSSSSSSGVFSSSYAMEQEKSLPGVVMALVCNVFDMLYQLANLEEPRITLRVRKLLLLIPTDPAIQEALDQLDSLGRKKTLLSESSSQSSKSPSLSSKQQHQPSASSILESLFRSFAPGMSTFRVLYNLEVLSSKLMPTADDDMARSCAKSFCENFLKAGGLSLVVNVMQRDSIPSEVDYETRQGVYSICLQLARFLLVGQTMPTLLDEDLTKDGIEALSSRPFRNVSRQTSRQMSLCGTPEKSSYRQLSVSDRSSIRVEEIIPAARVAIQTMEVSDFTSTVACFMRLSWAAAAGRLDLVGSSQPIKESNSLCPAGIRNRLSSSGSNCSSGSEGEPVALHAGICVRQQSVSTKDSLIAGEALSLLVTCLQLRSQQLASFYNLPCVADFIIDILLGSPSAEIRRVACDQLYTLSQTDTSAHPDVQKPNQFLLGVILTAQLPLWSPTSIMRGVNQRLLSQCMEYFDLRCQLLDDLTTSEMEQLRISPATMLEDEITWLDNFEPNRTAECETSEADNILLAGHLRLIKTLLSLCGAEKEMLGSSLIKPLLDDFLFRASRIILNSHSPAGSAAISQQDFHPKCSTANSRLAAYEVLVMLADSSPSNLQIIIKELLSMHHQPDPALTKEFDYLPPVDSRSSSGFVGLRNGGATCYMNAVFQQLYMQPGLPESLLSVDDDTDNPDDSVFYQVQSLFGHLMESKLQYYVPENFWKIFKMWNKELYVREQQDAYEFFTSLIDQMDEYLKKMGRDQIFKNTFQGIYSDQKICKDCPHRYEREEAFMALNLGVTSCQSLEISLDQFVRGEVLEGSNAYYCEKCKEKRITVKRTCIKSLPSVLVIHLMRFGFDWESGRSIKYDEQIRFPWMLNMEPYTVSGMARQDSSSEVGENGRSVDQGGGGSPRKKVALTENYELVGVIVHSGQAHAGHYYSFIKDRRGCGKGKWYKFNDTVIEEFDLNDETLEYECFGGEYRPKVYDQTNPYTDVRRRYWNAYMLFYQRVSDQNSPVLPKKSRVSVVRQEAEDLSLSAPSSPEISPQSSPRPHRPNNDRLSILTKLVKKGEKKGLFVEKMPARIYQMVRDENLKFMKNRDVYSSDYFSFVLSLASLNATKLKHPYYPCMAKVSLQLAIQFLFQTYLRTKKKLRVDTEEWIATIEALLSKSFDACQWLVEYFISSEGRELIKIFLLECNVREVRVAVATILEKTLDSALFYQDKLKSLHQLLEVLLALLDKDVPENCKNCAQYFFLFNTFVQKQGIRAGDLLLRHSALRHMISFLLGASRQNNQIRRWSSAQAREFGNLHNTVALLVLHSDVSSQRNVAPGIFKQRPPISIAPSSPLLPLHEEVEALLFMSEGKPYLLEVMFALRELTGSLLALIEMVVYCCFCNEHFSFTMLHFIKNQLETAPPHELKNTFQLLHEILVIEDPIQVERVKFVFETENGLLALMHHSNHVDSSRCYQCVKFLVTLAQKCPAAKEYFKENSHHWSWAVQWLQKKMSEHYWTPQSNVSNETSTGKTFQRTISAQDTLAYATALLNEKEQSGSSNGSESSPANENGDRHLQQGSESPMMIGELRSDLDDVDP", "summary_of_the_method": "as §1"}, "[4]": {"target": "T3, USP25 (UniProt Q9UHP3)", "T3 sequence (whole entry)": "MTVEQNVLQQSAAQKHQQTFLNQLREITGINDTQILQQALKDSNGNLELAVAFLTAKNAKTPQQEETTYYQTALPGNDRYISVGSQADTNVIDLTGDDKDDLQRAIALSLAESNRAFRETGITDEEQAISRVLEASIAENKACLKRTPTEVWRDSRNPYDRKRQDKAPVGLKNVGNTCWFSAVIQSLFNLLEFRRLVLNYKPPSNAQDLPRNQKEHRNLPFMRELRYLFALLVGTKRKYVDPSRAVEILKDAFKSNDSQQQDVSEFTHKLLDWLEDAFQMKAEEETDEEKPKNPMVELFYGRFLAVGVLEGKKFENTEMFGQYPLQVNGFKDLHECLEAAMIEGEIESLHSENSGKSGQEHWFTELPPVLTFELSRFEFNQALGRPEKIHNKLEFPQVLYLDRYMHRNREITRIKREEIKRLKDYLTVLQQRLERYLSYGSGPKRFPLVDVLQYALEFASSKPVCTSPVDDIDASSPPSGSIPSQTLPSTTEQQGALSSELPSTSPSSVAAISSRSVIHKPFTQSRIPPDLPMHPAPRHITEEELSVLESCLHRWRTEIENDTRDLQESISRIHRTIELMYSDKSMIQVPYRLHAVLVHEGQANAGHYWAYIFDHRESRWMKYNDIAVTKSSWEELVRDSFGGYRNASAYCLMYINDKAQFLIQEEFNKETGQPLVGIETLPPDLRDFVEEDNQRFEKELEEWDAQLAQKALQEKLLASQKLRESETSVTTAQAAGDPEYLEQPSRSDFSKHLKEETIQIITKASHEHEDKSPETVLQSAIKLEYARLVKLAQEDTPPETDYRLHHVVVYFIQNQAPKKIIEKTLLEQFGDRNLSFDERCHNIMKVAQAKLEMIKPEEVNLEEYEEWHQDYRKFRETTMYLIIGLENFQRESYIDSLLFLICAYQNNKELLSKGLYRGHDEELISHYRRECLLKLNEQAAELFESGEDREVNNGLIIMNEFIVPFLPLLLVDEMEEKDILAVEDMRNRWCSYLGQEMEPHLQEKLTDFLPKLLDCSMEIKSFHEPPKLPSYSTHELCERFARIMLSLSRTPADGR", "summary_of_the_method": "as §1"}, "[5]": {"target": "T4, USP28 (UniProt Q96RU2)", "T4 sequence (whole entry)": "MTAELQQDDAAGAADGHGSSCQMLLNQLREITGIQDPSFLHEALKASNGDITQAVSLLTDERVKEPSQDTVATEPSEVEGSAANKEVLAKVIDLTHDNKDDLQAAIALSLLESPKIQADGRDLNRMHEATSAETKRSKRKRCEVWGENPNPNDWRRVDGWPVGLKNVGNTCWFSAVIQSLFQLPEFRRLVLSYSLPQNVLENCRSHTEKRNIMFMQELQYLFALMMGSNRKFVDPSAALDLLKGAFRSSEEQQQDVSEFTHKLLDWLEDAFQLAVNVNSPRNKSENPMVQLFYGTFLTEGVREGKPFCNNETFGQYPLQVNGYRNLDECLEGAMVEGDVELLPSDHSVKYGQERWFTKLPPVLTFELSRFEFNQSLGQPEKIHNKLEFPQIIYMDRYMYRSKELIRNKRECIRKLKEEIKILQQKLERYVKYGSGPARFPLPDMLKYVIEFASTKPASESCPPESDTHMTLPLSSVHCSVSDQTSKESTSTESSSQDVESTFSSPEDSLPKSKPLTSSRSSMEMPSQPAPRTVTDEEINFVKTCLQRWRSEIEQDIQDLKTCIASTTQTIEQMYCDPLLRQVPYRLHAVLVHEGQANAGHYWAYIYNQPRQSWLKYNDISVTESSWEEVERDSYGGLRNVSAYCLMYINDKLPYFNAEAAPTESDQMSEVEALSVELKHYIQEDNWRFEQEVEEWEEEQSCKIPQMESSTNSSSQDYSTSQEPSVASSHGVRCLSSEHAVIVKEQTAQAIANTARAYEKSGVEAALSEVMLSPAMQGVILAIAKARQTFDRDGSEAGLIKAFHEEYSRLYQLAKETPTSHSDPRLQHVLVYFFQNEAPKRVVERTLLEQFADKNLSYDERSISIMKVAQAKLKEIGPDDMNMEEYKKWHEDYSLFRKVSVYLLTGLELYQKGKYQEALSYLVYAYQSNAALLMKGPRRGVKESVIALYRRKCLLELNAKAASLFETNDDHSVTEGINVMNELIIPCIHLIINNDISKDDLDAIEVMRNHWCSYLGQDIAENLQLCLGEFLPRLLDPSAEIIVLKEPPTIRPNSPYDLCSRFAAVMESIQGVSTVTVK", "summary_of_the_method": "as §1"}}, "note": "Unmarked numbers belong to inactive results.", "data": [{"smiles": "Cc1ccc(N(CCC#N)C(=O)CCl)cc1C", "values": [{"measurement": "log2 ratio of Biotin-Ahx-Ub-VS probe labelling", "setting": "[1]", "result": -0.203}, {"measurement": "log2 ratio of Biotin-Ahx-Ub-VS probe labelling", "setting": "[2]", "result": 0.0466}, {"measurement": "log2 ratio of Biotin-Ahx-Ub-VS probe labelling", "setting": "[3]", "result": "-1.05 (active)"}, {"measurement": "log2 ratio of Biotin-Ahx-Ub-VS probe labelling", "setting": "[4]", "result": -0.271}, {"measurement": "log2 ratio of Biotin-Ahx-Ub-VS probe labelling", "setting": "[5]", "result": -0.679}]}]}
